According to PubChem BioAssay (Tox21):
Results filed as inconclusive are left out. Active and inactive are the calls of the source. Unless noted, calls follow the shape of the full dose curve.

Columns and labels:
[1] = qHTS assay to identify small molecule agonists of the vitamin D receptor (VDR) signaling pathway - cell viability counter screen (AID 743224; active = well fitted curve in the direction sought with a large enough effect in the repeat runs; an effect the other way counts as inactive or inconclusive; also: series mostly up to about 63 µM; % is scaled to controls: 0 for no effect and ±100 for the full control effect; nearly all actives have a fitted effect of over 50% in size)
How it was run: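 Cells: VDR-bla, 2,000/well, settled 4 h. Treatment: compounds in DMSO, 16 h, 37C/5% CO2. Readout: CellTiter-Glo luminescence after 30 min RT.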

[2] = qHTS assay to identify small molecule antagonists of the vitamin D receptor (VDR) signaling pathway - cell viability counter screen (AID 743225; active = well fitted curve in the direction sought with a large enough effect in the repeat runs; an effect the other way counts as inactive or inconclusive; also: % is scaled to controls: 0 for no effect and ±100 for the full control effect; nearly all actives have a fitted effect of over 50% in size)
How it was run: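 Cells (VDR-UAS-bla HEK 293T) are plated, rested 4 h at 37C, dosed with compound and 3 nM final 1-alpha,25-dihydroxy vitamin D3, and incubated 16 h. Viability is taken from CellTiter-Glo luminescence in the reporter wells.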

[3] = qHTS assay to identify small molecule agonists of the NFkB signaling pathway - cell viability counter screen (AID 1159515); also: series mostly up to about 61 µM; % is scaled to controls: 0 for no effect and ±100 for the full control effect; nearly all actives have a fitted effect of over 55% in size
How it was run: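 Cells are seeded (2,000 NFkB-bla ME-180 per well), rested overnight, and dosed with DMSO-dissolved compounds for 5 hr at 37 C. Viability is then read by CellTiter-Glo luminescence after 30 min at room temperature.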

[4] = qHTS assay to identify small molecule agonists of the endoplasmic reticulum stress response signaling pathway (AID 1159516; active = well fitted activation curve with a large enough effect in the signal ratio in the repeat runs, not every such curve was filed as active; the % refers to the signal ratio; also: potency is read from the fitted curve at half-maximal effect; as to activation: % is scaled to controls: 0 for no effect and ±100 for the full control effect)
How it was run: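 Cells are seeded at 1,500 per well and incubated overnight. Compounds in DMSO are added for 5 hr at 37 C, then beta-lactamase FRET substrate for 2 hr at room temperature, and fluorescence at 460 and 530 nm is measured.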

[5] = qHTS assay to identify small molecule agonists of the endoplasmic reticulum stress response signaling pathway - cell viability counter screen (AID 1159517);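 also: HeLa cells carrying an ER stress response element beta-lactamase reporter; series mostly up to about 61 µM; % is scaled to controls: 0 for no effect and ±100 for the full control effect; nearly all actives have a fitted effect of over 50% in size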
How it was run: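 Cytotoxicity of test compounds toward ESRE-bla HeLa cells was assessed after 5 hr exposure. The luminescent CellTiter-Glo signal was measured 30 min after reagent addition.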

[6] = qHTS assay to identify small molecule antagonists of the retinoid-related orphan receptor gamma (ROR-gamma) signaling pathway - cell viability counter screen (AID 1159520; active = well fitted curve in the direction sought with a large enough effect in the repeat runs; an effect the other way counts as inactive or inconclusive; also: nearly all actives have a fitted effect of over 50% in size; also: potency is read from the fitted curve at half-maximal effect; as to activity, negative = cytotoxicity: % is scaled to controls: 0 for no effect and ±100 for the full control effect)
How it was run: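 Tet-on ROR gamma CHO cells (1,000/well) were plated 4 hr, given compounds in DMSO for 2 hr at 37 C, then induced with 1 uM final doxycycline for 16 hr. Viability was read as ATP by CellTiter-Glo luminescence after 30 min.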

[7] = molecular target: Nuclear receptor ROR-gamma (Homo sapiens) (UniProt P51449); assay: qHTS assay to identify small molecule antagonists of the retinoid-related orphan receptor gamma (ROR-gamma) signaling pathway (AID 1159521; active = well fitted curve in the direction sought with a large enough effect in the repeat runs; an effect the other way counts as inactive or inconclusive; also: nearly all actives have a fitted effect of over 50% in size; also: potency is read from the fitted curve at half-maximal effect;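 as to activity change, negative = inhibition: CHO cells with doxycycline inducible ROR-gamma driving an RORE luciferase reporter; top concentration of the series differs between compounds; % is scaled to controls: 0 for no effect and ±100 for the full control effect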)
How it was run: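 RORγ antagonism is scored from reduced reporter luminescence in Tet-on CHO cells. Induction used 1 uM final doxycycline hyclate for 16 h at 37 C, following a 2 h compound exposure.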

[8] = qHTS assay to identify small molecule agonists of the AP-1 signaling pathway - cell viability counter screen (AID 1159525); also: nearly all actives have a fitted effect of over 55% in size
How it was run: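 Each titration point was normalised to DMSO and tetra n-octyl ammonium bromide controls. The read was Cell Titer Glo luminescence after 30 min at RT, following 5 h compound exposure of ME-180 AP-1-bla cells at 37 °C.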

[9] = qHTS assay to identify small molecule agonists of the AP-1 signaling pathway (AID 1159526); also: % is scaled to controls: 0 for no effect and ±100 for the full control effect
[10] = molecular target: Retinoic acid receptor RXR-alpha (Homo sapiens) (UniProt P19793); assay: qHTS assay to identify small molecule agonists of the RXR signaling pathway (AID 1159527); also: % is scaled to controls: 0 for no effect and ±100 for the full control effect; nearly all actives have a fitted effect of over 35% in size
Sequence of Retinoic acid receptor RXR-alpha (Homo sapiens) (P19793 whole entry, looked up): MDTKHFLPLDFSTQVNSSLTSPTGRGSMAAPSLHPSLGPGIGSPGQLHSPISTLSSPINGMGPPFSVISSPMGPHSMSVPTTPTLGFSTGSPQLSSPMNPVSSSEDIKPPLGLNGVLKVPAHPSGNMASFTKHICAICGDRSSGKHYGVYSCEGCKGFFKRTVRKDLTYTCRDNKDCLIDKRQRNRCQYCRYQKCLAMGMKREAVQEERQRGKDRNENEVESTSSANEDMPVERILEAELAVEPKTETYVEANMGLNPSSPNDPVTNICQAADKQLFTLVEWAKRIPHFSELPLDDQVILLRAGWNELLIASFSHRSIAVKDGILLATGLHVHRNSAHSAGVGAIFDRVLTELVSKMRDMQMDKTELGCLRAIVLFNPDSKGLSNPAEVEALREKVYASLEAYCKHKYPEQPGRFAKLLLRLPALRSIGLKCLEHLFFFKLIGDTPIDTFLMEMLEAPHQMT
How it was run: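 qHTS of the Tox21 10K library in GeneBLAzer RXR-alpha HEK 293T cells carrying a beta-lactamase reporter […]; 16 hr treatment, 9-cis retinoic acid as agonist control, FRET read-out.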

O=C(Cl)c1c(Cl)cccc1Cl
inactive: Potency [1] | Potency [2] | Potency [3] | Potency [4] | outcome [5] | Potency [6] | Potency [7] | Potency [8] | Potency [9]

CCCCC(CC)(CO)CO
inactive: Potency [1] | Potency [2] | Potency [3] | Potency [4] | outcome [5] | Potency [6] | Potency [7] | Potency [8] | Potency [9]

CC(C)(C)c1cc(O)c(C(C)(C)C)cc1O
active: Potency [4] 5.49 µM | Potency [6] 48.6 µM | Potency [7] 15.4 µM
inactive: Potency [1] | Potency [3] | outcome [5] | Potency [8] | Potency [9]

CC(C)(C)c1ccc(S)cc1
inactive: Potency [1] | Potency [2] | Potency [3] | Potency [4] | outcome [5] | Potency [6] | Potency [7] | Potency [8] | Potency [9]

O=C(O)Cc1cc(I)c(Oc2ccc(O)c(I)c2)c(I)c1
inactive: Potency [3] | Potency [4] | outcome [5] | Potency [6] | Potency [7] | Potency [8]

CCOC(=O)C1=C(C)NC(C)=C(C(=O)OC)C1c1cccc([N+](=O)[O-])c1 (stereo not drawn)
inactive: Potency [1] | Potency [2] | Potency [3] | Potency [4] | outcome [5] | Potency [6] | Potency [7] | Potency [8] | Potency [9]

O=C(CCN1CCN2CCCC2C1)N1c2ccccc2Sc2ccc(Cl)cc21 (stereo not drawn)
inactive: Potency [1] | Potency [2] | Potency [3] | Potency [4] | outcome [5] | activity, negative = cytotoxicity [6] -0.0801% [at 19 µM] | activity change, negative = inhibition [7] -2.48% [at 19 µM] | viability change, negative = cytotoxic [8] -1.69% [at 15.8 µM] | activation [9] -5.81% [at 15.8 µM]

CCCCOC(O)CC (stereo not drawn)
inactive: Potency [1] | Potency [2] | Potency [3] | Potency [4] | outcome [5] | Potency [6] | Potency [7] | Potency [8] | Potency [9]

CC(=O)c1c(C)c([N+](=O)[O-])c(C(C)(C)C)c([N+](=O)[O-])c1C
inactive: Potency [1] | Potency [2] | Potency [3] | Potency [4] | outcome [5] | Potency [6] | Potency [7] | Potency [8] | Potency [9]

CCCCCCCCCCCCCCCC(=O)OC/C=C(C)/C=C/C=C(C)/C=C/C1=C(C)CCCC1(C)C
inactive: Potency [1] | Potency [2] | Potency [3] | Potency [4] | outcome [5] | Potency [6] | Potency [7] | Potency [8] | Potency [9]

COCCO
inactive: Potency [1] | Potency [2] | Potency [3] | Potency [4] | outcome [5] | Potency [6] | Potency [7] | Potency [8] | Potency [9] | Potency [10]

CCCc1ccccc1
inactive: Potency [1] | Potency [2] | Potency [3] | Potency [4] | outcome [5] | Potency [6] | Potency [7] | Potency [8] | Potency [9]

Cc1ccc(O)c([C@H](CCN(C(C)C)C(C)C)c2ccccc2)c1
inactive: Potency [3] | Potency [4] | outcome [5] | Potency [6] | Potency [7] | Potency [8]

CCN(CC)CCOC(=O)C1(c2ccccc2)CCCC1
inactive: Potency [1] | Potency [2] | Potency [3] | Potency [4] | outcome [5] | Potency [6] | Potency [7] | Potency [8] | Potency [9] | Potency [10]

Cn1c(=O)c2c(ncn2CC(O)CO)n(C)c1=O (stereo not drawn)
inactive: Potency [1] | Potency [2] | Potency [3] | Potency [4] | outcome [5] | Potency [6] | Potency [7] | Potency [8] | Potency [9]

N=C(N=C(N)N)N1CCOCC1
inactive: Potency [1] | Potency [2] | Potency [3] | Potency [4] | outcome [5] | Potency [6] | Potency [7] | Potency [8] | Potency [9] | Potency [10]

Cc1ccc(C(C)c2ccc(C)c(C)c2)cc1C
inactive: Potency [1] | Potency [2] | Potency [3] | Potency [4] | outcome [5] | Potency [6] | Potency [7] | Potency [8] | Potency [9]

Cc1ccc(C(=O)C(C)CN2CCCCC2)cc1 (stereo not drawn)
inactive: Potency [1] | Potency [2] | Potency [3] | Potency [4] | outcome [5] | Potency [6] | Potency [7] | Potency [8] | Potency [9]

CC(=O)OC/C=C/c1ccccc1
inactive: Potency [1] | Potency [3] | Potency [4] | outcome [5] | Potency [6] | Potency [7] | Potency [8] | Potency [9] | Potency [10]

CC(C)(C)c1cc(CO)cc(C(C)(C)C)c1O
inactive: Potency [1] | Potency [2] | Potency [3] | Potency [4] | outcome [5] | Potency [6] | Potency [7] | Potency [8] | Potency [9]

O=c1c2ccccc2nnn1CCl
inactive: Potency [1] | Potency [2] | Potency [3] | Potency [4] | outcome [5] | Potency [6] | Potency [7] | Potency [8] | Potency [9] | Potency [10]

COc1ccc(C(C)=O)cc1
inactive: Potency [1] | Potency [2] | Potency [3] | Potency [4] | outcome [5] | Potency [6] | Potency [7] | Potency [8] | Potency [9]

N#CCCNCCC#N
inactive: Potency [1] | Potency [2] | Potency [3] | Potency [4] | outcome [5] | Potency [6] | Potency [7] | Potency [8] | Potency [9]

CCCCCCCCCC(=O)OCC
inactive: Potency [1] | Potency [2] | Potency [3] | Potency [4] | outcome [5] | Potency [6] | Potency [7] | Potency [8] | Potency [9]
